Source: PubChem BioAssay
Several values for one entry are separate records, joined by “and”; a condition that tells them apart may be missing. Identical values can stand only once. Records with an inconclusive call do not appear. More than one record can exist for a structure, and the calls need not agree. Activity calls are given as the source filed them.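 How the source made its calls, unless noted: active means thallium flux through the channel raised or lowered by more than 3 SD from vehicle-only wells, actives on both sides; inactive means the rest.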

Legend:
[1] = hESC survival regulators, cell-based (AID 493140; call rule not given here;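 further: cells exposed to compounds for four days before counting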); conditions: human embryonic stem cell survival screen; stronger effect = higher value
[2] = Cy5 fluorescence interference with SSB-bound oligo, artefact control for HCV NS3 helicase inhibitor project, biochemical, NIH Clinical Collection, E. coli SSB (AID 743268; call rule not given here)
[3] = test system: Hepatitis C virus NS3 helicase; assay: HCV NS3 helicase inhibitors, primary screen, biochemical, fluorescence polarization, NIH Clinical Collection (AID 743270; call rule not given here); conditions: NS3 helicase binding to Cy5-dT15 DNA, stronger effect = higher value, concentration not given here
[4] = biological target: Single-stranded DNA-binding protein (Escherichia coli (strain K12)) (UniProt P0AGE0); assay: E. coli SSB displacement from DNA, counter-screen for HCV NS3 helicase inhibitor project, biochemical, fluorescence polarization, NIH Clinical Collection (AID 743271; in the data active means inhibition above about 28%); conditions: stronger effect = higher value, concentration not given here
[5] = fluorescence interference in NS3h assay format, artefact control for HCV NS3 helicase inhibitor project, biochemical, NIH Clinical Collection (AID 743272; call rule not given here;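 further: HCV NS3 helicase with a Cy5 labelled single stranded DNA probe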); conditions: fluorescence interference counterscreen, stronger effect = lower value
[6] = stimulators of nuclear beta-catenin in C2C12, primary screen, imaging, WNT3A-conditioned medium, mouse C2C12, NPC library (AID 1117326; in the data active means nuclear beta-catenin stimulation mostly above about 4.2%, no sharp cut-off; inactive means mostly below about 10%); conditions: stronger effect = higher value
[7] = stimulators of insulin release from INS-1E, primary screen, cell-based, 5 mM glucose, NPC library (AID 1117329;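 active means compound raises insulin release from rat beta cells at 5 mM glucose, no numeric limit stated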); conditions: rat INS-1E insulin secretion, at 10 µM, stronger effect = higher value
[8] = growth inhibition of GSK3B-pretreated HCT116 cells – cell-based, CellTiter-Glo, 0.2 to 20 µM (AID 1117336;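 active means compounds lowering colon cancer cell viability after pretreatment blocking the GSK3B kinase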); conditions: HCT116 viability after GSK3B inhibitor, at 20 µM, stronger effect = higher value
[9] = inhibition of endothelial tube formation, primary screen, imaging, VEGF stimulated, CD31 staining, tube area, NPC library (AID 1117340;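 active means compound that reduces growth-factor-driven endothelial tube area in a mixed cell culture, no cutoff stated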); conditions: VEGF-stimulated ADSC/ECFC co-culture, at 10 µM, stronger effect = higher value
[10] = glucagon-like peptide 1 release enhancers, primary assay, NCI-H716 cell line, NPC library (AID 1117341;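 active means compound raises GLP1 secretion from the human gut endocrine cells, with no numeric limit stated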); conditions: NCI-H716 cells, at 10 µM, stronger effect = higher value
[11] = HCT116 colon cancer cell growth inhibition, primary screen, CellTiter-Glo luminescence, NPC library (AID 1117342;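 active means compounds that lower survival of HCT116 colon cancer cells in the luminescence readout, no numeric limit stated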); conditions: at 20 µM (top of the series)
[12] = CellTiter-Glo luminescent readout of SW480 viability loss, NPC library primary (AID 1117343;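 active means compounds that lower viability of the colon cancer cells in the luminescence readout, with no numeric limit stated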); conditions: CellTiter-Glo luminescence; at 20 µM (top of the series)
[13] = decreased DLD-1 cellular survival, CellTiter-Glo luminescent readout, NPC compound collection, primary HTS (AID 1117346;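 active means compounds that lower survival of DLD-1 colon cancer cells in the luminescence readout, no cutoff given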); conditions: DLD-1 viability, CellTiter-Glo luminescence; at 20 µM (top of the series)
[14] = biological target: 6-phosphogluconate dehydrogenase, decarboxylating (Homo sapiens) (UniProt P52209); assay: 6PGD enzyme inhibitors, primary screen, biochemical, human, recombinant enzyme, NADPH absorbance (AID 1159550;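 active means at least 20% inhibition of 6-phosphogluconate dehydrogenase activity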); conditions: recombinant 6PGD, NADPH absorbance 341 nm; at 10 µM; stronger effect = higher value
Chain of 6-phosphogluconate dehydrogenase, decarboxylating (Homo sapiens) (P52209 whole entry, looked up): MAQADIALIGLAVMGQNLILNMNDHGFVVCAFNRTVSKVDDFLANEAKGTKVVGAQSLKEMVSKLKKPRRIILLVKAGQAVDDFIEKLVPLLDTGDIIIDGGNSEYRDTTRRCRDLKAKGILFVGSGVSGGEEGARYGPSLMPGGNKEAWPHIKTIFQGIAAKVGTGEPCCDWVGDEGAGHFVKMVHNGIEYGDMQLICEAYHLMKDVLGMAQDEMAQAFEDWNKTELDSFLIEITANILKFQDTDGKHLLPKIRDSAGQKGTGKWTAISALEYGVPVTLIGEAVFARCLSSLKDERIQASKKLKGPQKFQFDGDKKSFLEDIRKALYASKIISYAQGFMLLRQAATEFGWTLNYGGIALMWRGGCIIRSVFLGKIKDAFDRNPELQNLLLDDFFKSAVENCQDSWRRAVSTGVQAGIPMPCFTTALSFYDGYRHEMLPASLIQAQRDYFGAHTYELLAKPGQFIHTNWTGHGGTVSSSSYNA

[15] = growth inhibition of DIPG glioma cells, dose response, cell-based, SU-DIPG-XVII, MIPE5.0, CellTiter-Glo, qHTS (AID 1347060; cut-off not given, nearly all actives have AC50 up to about 26 µM); conditions: SU-DIPG-XVII viability, CellTiter-Glo ATP luminescence
[16] = growth inhibition of DIPG glioma cells, dose response, cell-based, SU-DIPG-XIII, MIPE4.0, CellTiter-Glo, qHTS (AID 1347061; cut-off not given, nearly all actives have AC50 up to about 37 µM;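 further: cells exposed to compound for 48 hours before readout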); conditions: SU-DIPG-XIII viability, CellTiter-Glo ATP luminescence
[17] = growth inhibition of DIPG glioma cells, dose response, cell-based, JHH-DIPG-1, MIPE4.0, CellTiter-Glo, qHTS (AID 1347062; cut-off not given, nearly all actives have AC50 up to about 27 µM); conditions: JHH-DIPG-1 viability, CellTiter-Glo ATP luminescence
[18] = growth inhibition of DIPG glioma cells, dose response, cell-based, SU-DIPG-XIII, MIPE5.0, CellTiter-Glo, qHTS (AID 1347064; cut-off not given, nearly all actives have AC50 up to about 23 µM); conditions: SU-DIPG-XIII viability, CellTiter-Glo ATP luminescence
[19] = JHH-DIPG-1 glioma cell viability, MIPE5.0 library, CellTiter-Glo luminescence, qHTS (AID 1347067; cut-off not given, nearly all actives have AC50 up to about 26 µM;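 further: cells exposed to compound for 48 hours before readout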); conditions: JHH-DIPG-1 glioma viability, CellTiter-Glo ATP luminescence
[20] = sensitizers of A549 cells to miR-34 induction, primary screen, imaging, A549 dox-inducible miR-34, nuclei and caspase counts (AID 1347080;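 active means compounds whose cell count with miR-34 switched on is under 0.7 times the count with it off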); conditions: A549 miR-34 inducible, Hoechst nuclei count, 48 h
[21] = survival rescue of mitochondrial mutant cells in low glucose, primary screen, MELAS cybrids, Rieske KO mouse fibroblasts, CellTiter-Glo (AID 1508586;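 active means mean z-score across replicates of 1.96 or higher in either the MELAS or the Rieske mutant cell line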;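 further: z relative to plate mean and SD of compound and empty wells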)
[22] = biological target: NAD(+) hydrolase SARM1 (Homo sapiens) (UniProt Q6SZW1); assay: SARM1 TIR NADase inhibitors, cell lysate, NAD-Glo luminescence (AID 1508614;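 active means compound whose remaining NAD level is above about 45 nM, limit read from the data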); conditions: SAM-TIR HEK293T lysate NADase, at 1 µM, stronger effect = higher value
Chain of NAD(+) hydrolase SARM1 (Homo sapiens) (Q6SZW1 whole entry, looked up, the tested form may be a part): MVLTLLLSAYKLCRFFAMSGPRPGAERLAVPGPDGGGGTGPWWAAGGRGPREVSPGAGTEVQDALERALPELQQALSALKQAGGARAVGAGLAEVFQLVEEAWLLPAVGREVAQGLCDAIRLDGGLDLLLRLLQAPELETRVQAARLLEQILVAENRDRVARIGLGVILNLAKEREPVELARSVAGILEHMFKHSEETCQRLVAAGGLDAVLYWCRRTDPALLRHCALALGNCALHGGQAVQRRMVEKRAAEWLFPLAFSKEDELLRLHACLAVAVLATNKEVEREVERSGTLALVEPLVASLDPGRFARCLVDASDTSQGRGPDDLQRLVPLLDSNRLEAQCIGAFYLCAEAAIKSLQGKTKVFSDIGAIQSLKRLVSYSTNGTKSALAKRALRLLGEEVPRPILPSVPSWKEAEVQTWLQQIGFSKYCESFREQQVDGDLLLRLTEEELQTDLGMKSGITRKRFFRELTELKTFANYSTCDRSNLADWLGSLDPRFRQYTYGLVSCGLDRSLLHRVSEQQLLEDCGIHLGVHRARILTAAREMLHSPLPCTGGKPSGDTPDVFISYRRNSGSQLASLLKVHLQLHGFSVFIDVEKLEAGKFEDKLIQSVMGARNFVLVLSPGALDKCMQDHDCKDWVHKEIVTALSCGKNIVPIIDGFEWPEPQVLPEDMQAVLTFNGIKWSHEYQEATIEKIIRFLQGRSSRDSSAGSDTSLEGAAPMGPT

[23] = biological target: Mitogen-activated protein kinase 7 (Homo sapiens) (UniProt Q13164); assay: ERK5 transactivation activators in reporter cells, primary screen, cell-based, HTS (AID 1508626;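 active means luciferase signal above three times the same-plate solvent-only control wells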;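 further: luciferase driven by Gal4-ERK5 fusion binding five Gal4 sites before minimal TATA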); conditions: HeLa Gal4-ERK5 transactivation, 18 h, at 5 µM, stronger effect = higher value
Chain of Mitogen-activated protein kinase 7 (Homo sapiens) (Q13164 whole entry, looked up, the tested form may be a part): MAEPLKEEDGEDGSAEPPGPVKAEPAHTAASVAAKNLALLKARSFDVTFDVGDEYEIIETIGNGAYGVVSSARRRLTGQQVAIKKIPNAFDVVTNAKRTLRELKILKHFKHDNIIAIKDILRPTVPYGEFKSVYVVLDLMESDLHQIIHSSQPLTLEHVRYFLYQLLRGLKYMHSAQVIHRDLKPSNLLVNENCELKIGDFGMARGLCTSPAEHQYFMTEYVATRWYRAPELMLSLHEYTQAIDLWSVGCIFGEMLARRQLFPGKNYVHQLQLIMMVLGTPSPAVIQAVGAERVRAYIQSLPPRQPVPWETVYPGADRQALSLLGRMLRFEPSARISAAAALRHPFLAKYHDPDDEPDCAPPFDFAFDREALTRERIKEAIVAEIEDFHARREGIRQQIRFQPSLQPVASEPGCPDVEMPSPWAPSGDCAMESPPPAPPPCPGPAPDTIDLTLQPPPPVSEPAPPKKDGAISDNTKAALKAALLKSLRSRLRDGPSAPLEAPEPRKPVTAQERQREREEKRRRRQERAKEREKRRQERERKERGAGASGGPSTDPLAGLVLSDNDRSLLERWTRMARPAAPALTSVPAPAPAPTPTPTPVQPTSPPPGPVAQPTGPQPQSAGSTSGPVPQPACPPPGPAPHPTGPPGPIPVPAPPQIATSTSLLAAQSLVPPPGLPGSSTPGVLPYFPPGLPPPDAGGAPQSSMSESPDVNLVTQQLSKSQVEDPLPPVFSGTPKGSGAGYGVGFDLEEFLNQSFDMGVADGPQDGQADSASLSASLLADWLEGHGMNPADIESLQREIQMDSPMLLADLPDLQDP

[24] = viability rescue of complex I mutant cybrids, primary screen, cell-based, galactose medium, ATP luminescence (AID 1645843;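 active means z-score of at least 1.8 in each of two replicates, scored against plate mean and spread of sample wells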;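 further: positive z means more ATP and so rescue of galactose-driven cybrid death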); conditions: complex I mutant cybrid cells, 72 h, stronger effect = higher value
F380Y = assay: modulators of BK channel variants, profiling panel, selectivity assay, cell-based, U2OS BacMam, thallium flux, beta subunits (AID 1259406); conditions: at 30 µM;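 further: initial slope of Thallos dye fluorescence rise after thallium is added; log ratio against the mean of 0.3% DMSO vehicle wells on the same plate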
F380Y/beta1 = assay: as above; conditions: at 30 µM
F380Y/beta2Delta = assay: as above; conditions: at 30 µM
F380Y/beta4 = assay: as above; conditions: at 30 µM
[25] = biological target: Calcium-activated potassium channel subunit alpha-1 (Homo sapiens) + Leucine-rich repeat-containing protein 26 (Homo sapiens) (UniProt Q12791+Q2I0M4); assay: as above; conditions: F380Y/Slo1WT/gamma1, at 30 µM
Chain of Calcium-activated potassium channel subunit alpha-1 (Homo sapiens) + Leucine-rich repeat-containing protein 26 (Homo sapiens) (Q2I0M4 whole entry, looked up, one chain of several): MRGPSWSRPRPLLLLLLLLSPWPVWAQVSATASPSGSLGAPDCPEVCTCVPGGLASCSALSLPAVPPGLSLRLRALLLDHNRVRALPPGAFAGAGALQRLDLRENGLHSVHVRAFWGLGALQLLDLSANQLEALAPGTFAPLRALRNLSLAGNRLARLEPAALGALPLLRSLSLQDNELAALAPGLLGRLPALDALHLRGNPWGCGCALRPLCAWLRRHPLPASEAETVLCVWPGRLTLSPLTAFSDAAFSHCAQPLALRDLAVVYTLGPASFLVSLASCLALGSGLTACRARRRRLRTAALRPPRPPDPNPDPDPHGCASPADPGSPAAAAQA

R275C = assay: as above; conditions: at 30 µM
R275C/beta1 = assay: as above; conditions: at 30 µM
R275C/beta2Delta = assay: as above; conditions: at 30 µM
R275C/beta4 = assay: as above; conditions: at 30 µM
R275C/Slo1WT/beta2 = assay: as above; conditions: at 30 µM
[26] = liver-stage malaria parasite growth inhibition, primary screen, cell-based, HepG2, luciferase luminescence, HepG2 viability (AID 624349; in the data active means parasite load remaining mostly below about 12%, no sharp cut-off; inactive means mostly above about 10%;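 further: 100% = mean of DMSO negative control wells on the same plate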); conditions: P. berghei liver stage in HepG2, luciferase luminescence, concentration not given here; parasite load remaining: stronger effect = lower value; viability: measured here: HepG2 viability without parasites
[27] = differential killing of epithelial or mesenchymal cells, primary screen, imaging, PC-3E GFP, TEM4-18 mCherry, co-culture (AID 1345086;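 active means compounds killing one labelled cell type while sparing the other, by normalised counts and ratio limits, not self-fluorescent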;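 further: cells exposed to compound for 72 h before imaging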;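 on red/green cell ratio (normalised): normalised mesenchymal count divided by normalised epithelial count so high means epithelial killing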); conditions: imaging cell counts, at 1 µM
[28] = stronger effect = lower value, cell number ratio, induced over uninduced
[29] = measured here: relative caspase fold change +Dox/-Dox
[30] = measured here: total cells with miR-34 induction, stronger effect = lower value
[31] = measured here: total cells without miR-34 induction

C[C@]12C=CC(=O)C=C1CC[C@@H]1[C@@H]2[C@@H](O)C[C@@]2(C)[C@H]1CC[C@]2(O)C(=O)CO
inactive: survival [1] 15.8 | fluorescence ratio [2] 1.02 | inhibition [3] -1.36% | inhibition [4] 0.29% | fluorescence ratio [5] 0.96 | nuclear beta-catenin stimulation ([6]; at 10 µM) -2.6% | insulin secretion stimulation [7] 1.6% | viability decrease [8] -2.7% | tube area decrease [9] 11.2% | GLP1 secretion stimulation [10] -0.5% | inhibition of viability [11] -3.5% | viability decrease (inhibition) [12] -1.5% | viability decrease (inhibition) [13] -18.8% | inhibition [14] -5.44% | outcome [15] | outcome [16] | outcome [17] | outcome [18] | outcome [19] | fold change [20, 28] 0.93 and 0.783 and 0.847 | z-score ([21]; MELAS cybrid survival, CellTiter-Glo 48 h, stronger effect = higher value) 0.367 and 0.381 | remaining NAD [22] 10 nM | luciferase signal [23] 84 AU | z-score [24] -0.29 and 0.46 | log fold change Tl+ flux (F380Y) 0.0238 | log fold change Tl+ flux (F380Y/beta1) 0.00512 | log fold change Tl+ flux (F380Y/beta2Delta) 0.0411 | log fold change Tl+ flux (F380Y/beta4) 0.023 | log fold change Tl+ flux [25] -0.0308 | log fold change Tl+ flux (R275C) 0.0128 | log fold change Tl+ flux (R275C/beta1) 0.0311 | log fold change Tl+ flux (R275C/beta2Delta) 0.0197 | log fold change Tl+ flux (R275C/beta4) -0.0125 | log fold change Tl+ flux (R275C/Slo1WT/beta2) -0.0471
7530 and 6090 and 6580: cell count [20, 30]
-0.7%: nuclear beta-catenin stimulation ([6]; stimulation, at 2 µM)
1.73 and 1.43 and 1.29: fold change [20, 29]
8090 and 7780 and 7760: cell count [20, 31]
-0.0179 and 1.19: z-score ([21]; Rieske KO mouse fibroblast survival, CellTiter-Glo 72 h)

C=CCCCCCCCCC(=O)O
13300: cell count [20, 31]
11700: cell count [20, 30]
4.79: fold change [20, 29]
0.95: normalised cell number ([27]; measured here: mesenchymal TEM4-18 mCherry cell survival)
inactive: parasite load remaining [26] 49.2% | nuclear beta-catenin stimulation ([6]; at 10 µM) -0.1% and -2.1% | insulin secretion stimulation [7] -1.7% and 0.4% | viability decrease [8] -6.75% and -111% | tube area decrease [9] 3.3% and 1.9% | GLP1 secretion stimulation [10] 1.3% and -1.9% | inhibition of viability [11] 0.2% and 0.1% | viability decrease (inhibition) [13] 14.5% and 8% | red/green cell ratio (normalised) ([27]; actives lie on both sides, counts scaled to control wells, 1 = unselective) 0.93 | fold change [20, 28] 0.879 | remaining NAD [22] 10 nM | luciferase signal [23] 20 AU
69.8% (active) and 6.3% (inactive): viability decrease (inhibition) [12]
1.02: normalised cell number ([27]; measured here: epithelial PC-3E GFP cell survival)
0.8% and -1.5%: nuclear beta-catenin stimulation ([6]; stimulation, at 2 µM)
96.2%: viability [26]
